Data on five compounds can be found in PubChem BioAssay.

The source made the active and inactive calls.

Test [1] is described as follows: small molecules captured by biotinylated probe aFSTL3 – biochemical, small-molecule microarray, fluorescence 635/667, stem cell growth factor project, primary screen (AID 1064).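 Also: measures binding of the biotinylated anti-FSTL3 antibody to printed compounds.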 The settings on record: higher = more signal.
The nature of test [2]: binders from COS7 lysate, DM2A8 probe, primary screen, torsin A project, cell lysate, small-molecule microarray, fluorescence 635/667 (AID 1065). The settings on record: higher = more signal, COS7 lysate expressing mutant human TOR1A.
Test [3] is described as follows: small molecules captured by biotinylated probe aFGF2 – biochemical, small-molecule microarray, fluorescence 635/667, stem cell growth factor project, primary screen (AID 1067).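 Also: measures binding of biotinylated aFGF2 protein to printed compounds on slides; z-score merges feature fluorescence and signal-to-noise across triplicate slides.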 The settings on record: higher = more signal.
Test [4] is described as follows: small molecules captured by biotinylated probe aFGF10 – biochemical, small-molecule microarray, fluorescence 635/667, stem cell growth factor project, primary screen (AID 1071).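 Also: score merges 667 nm spot intensity and signal to noise from triplicate slides.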 The settings on record: higher = more signal.
For test [5], the target named is Neurogenic locus notch homolog protein 2 (Homo sapiens) (UniProt Q04721). As to the kind of experiment: small molecules binding Notch2 protein – biochemical, small-molecule microarray, 635 nm fluorescence, stem cell growth factors, primary screen (AID 1073). The settings on record: higher = more signal.
The target in test [6] is Pro-neuregulin-1, membrane-bound isoform (Homo sapiens) (UniProt Q02297). Kind of test: small molecules binding neuregulin-1 protein – biochemical, small-molecule microarray, fluorescence 635/667, psychiatric disease protein project, primary screen (AID 1075).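 Also: score combines 667 nm spot fluorescence with signal to noise.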 The settings on record: NRG1 binding, 635 nm fluorescence, higher = more signal.
In test [7] the test system is Neuregulin-1 EGF-like domain. Kind of test: small molecules binding NRG1 EGF domain – biochemical, small-molecule microarray, 635 nm fluorescence, primary screen (AID 1081).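 Also: binding of the protein to compounds printed on small-molecule microarray slides.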 The settings on record: higher = more signal.
Test [8] is described as follows: FRG1 expression reporter modulators in myotubes – cell-based, C2C12 myotubes, firefly/Renilla luciferase, luminescence, FRG1 inhibition for FSHD, primary screen (AID 1084). The settings on record: FRG1 promoter luciferase, higher = more signal, called active from +8 up or from −8 down.
Test [9] in a line: small molecules captured by biotinylated probe aFST – biochemical, small-molecule microarray, fluorescence 635/667, stem cell growth factor project, primary screen (AID 1086).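 Also: score merges 667 nm fluorescence with signal-to-noise of each printed compound spot.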 The settings on record: higher = more signal.
Test [10] can be described thus: binders of probe aHhip on microarray, primary screen, stem cell growth factor project, biochemical, small-molecule microarray, fluorescence 635/667 (AID 1087).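 Also: score merges spot fluorescence at 667nm with spot signal to noise ratio.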 The settings on record: higher = more signal.
The test system of test [11] is PRMT1 (protein arginine N-methyltransferase 1). Kind of test: small molecules binding arginine methyltransferase PRMT1 – biochemical, small-molecule microarray, 635 nm fluorescence, primary screen (AID 1088).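 Also: binding of Prmt1 protein to compounds spotted on small-molecule microarray slides.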 To be noted: higher = more signal.
Test [12] is described as follows: growth effects on S. cerevisiae YJM789 – YJM789 clinical isolate, OD600, 24 h, basal, primary screen (AID 1089).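 Also: growth of clinical yeast isolate S. cerevisiae YJM 789 seeded 1000 cells per well; test concentration not given here.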 The settings on record: higher = more signal, called active from +8 up or from −8 down.
Test [13] can be described thus: S. pombe growth modifiers, basal conditions – strain 972, OD600, 24 h, no modulator, primary screen (AID 1090).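 Also: basal condition with compound alone and no growth modifier present; test concentration not given here.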 The settings on record: S. pombe 972 growth, higher = more signal, called active from +8 up or from −8 down.
Test [14] in a line: budding yeast growth modifiers under rapamycin – strain BY4716, OD600, 96 h, primary screen (AID 1091). Also: test concentration not given here. To be noted: S. cerevisiae BY4716 + rapamycin, higher = more signal, called active from +8 up or from −8 down.
Test [15] deals with Torsin-1A-interacting protein 2 (Homo sapiens) (UniProt Q8NFQ8). As to the kind of experiment: small molecules binding lysate-expressed LULL1 – cell lysate, human LULL1 lysate, 635/667 nm fluorescence, primary screen (AID 1092).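 Also: probe is lysate of COS7 cells overexpressing human LULL1; score merges per-feature 667 nm fluorescence with signal-to-noise.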 The settings on record: small-molecule microarray, hLULL1 lysate binding, 635 nm fluorescence; higher = more signal.
The nature of test [16]: optical density change of DRC41 E. coli – strain DRC41, OD650, 24 h, E. coli filamentation project, primary screen (AID 1093).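 Also: MC1000 strain lacking acrAB efflux and sulA so SOS filamentation is blocked; test concentration not given here.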 To be noted: E. coli DRC41 growth, higher = more signal, called active from +8 up or from −8 down.
Test [17] can be described thus: probe aLefty2 binding to arrayed compounds – biochemical, biotinylated probe, 635/667 nm fluorescence, primary screen (AID 1094).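 Also: score merges spot fluorescence near 667 nm with spot signal-to-noise ratio.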 To be noted: small-molecule microarray, higher = more signal.
For test [18], the system named is Noggin (protein binding on small-molecule microarray). As to the kind of experiment: small molecules binding Noggin protein – biochemical, 635/667 nm fluorescence, primary screen (AID 1095).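 Also: score merges 667 nm feature fluorescence with signal to noise over triplicate slides.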 The settings on record: 635 nm fluorescence, higher = more signal.
In test [19] the target is Neurogenic locus notch homolog protein 3 (Homo sapiens) (UniProt Q9UM47). Kind of test: small molecules binding NOTCH3 protein – biochemical, 635/667 nm fluorescence, primary screen (AID 1096). The settings on record: small-molecule microarray, 635 nm fluorescence, higher = more signal.
A short description of test [20]: probe aEGFR binding to arrayed compounds – biochemical, biotinylated probe, 635/667 nm fluorescence, primary screen (AID 1097).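 Also: probe is a biotinylated anti-EGFR antibody binding compounds printed on slides; score combines fluorescence near 667 nm and signal to noise of each spot.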 To be noted: small-molecule microarray, higher = more signal.

Chain of Torsin-1A-interacting protein 2 (Homo sapiens) (Q8NFQ8 whole entry, looked up): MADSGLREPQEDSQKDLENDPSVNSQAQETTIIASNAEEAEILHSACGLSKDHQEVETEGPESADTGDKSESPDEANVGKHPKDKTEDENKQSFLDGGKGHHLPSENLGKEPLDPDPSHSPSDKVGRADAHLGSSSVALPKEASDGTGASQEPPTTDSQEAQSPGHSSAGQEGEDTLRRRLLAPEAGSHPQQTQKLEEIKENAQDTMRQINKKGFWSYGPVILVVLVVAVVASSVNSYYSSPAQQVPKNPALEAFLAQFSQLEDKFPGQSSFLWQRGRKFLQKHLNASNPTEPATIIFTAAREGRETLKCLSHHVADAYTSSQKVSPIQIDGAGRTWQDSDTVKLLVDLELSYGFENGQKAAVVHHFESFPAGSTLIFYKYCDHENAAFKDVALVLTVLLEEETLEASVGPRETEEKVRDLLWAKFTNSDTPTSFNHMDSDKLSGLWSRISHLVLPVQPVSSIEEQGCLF
Chain of Neurogenic locus notch homolog protein 2 (Homo sapiens) (Q04721 whole entry, looked up, canonical isoform): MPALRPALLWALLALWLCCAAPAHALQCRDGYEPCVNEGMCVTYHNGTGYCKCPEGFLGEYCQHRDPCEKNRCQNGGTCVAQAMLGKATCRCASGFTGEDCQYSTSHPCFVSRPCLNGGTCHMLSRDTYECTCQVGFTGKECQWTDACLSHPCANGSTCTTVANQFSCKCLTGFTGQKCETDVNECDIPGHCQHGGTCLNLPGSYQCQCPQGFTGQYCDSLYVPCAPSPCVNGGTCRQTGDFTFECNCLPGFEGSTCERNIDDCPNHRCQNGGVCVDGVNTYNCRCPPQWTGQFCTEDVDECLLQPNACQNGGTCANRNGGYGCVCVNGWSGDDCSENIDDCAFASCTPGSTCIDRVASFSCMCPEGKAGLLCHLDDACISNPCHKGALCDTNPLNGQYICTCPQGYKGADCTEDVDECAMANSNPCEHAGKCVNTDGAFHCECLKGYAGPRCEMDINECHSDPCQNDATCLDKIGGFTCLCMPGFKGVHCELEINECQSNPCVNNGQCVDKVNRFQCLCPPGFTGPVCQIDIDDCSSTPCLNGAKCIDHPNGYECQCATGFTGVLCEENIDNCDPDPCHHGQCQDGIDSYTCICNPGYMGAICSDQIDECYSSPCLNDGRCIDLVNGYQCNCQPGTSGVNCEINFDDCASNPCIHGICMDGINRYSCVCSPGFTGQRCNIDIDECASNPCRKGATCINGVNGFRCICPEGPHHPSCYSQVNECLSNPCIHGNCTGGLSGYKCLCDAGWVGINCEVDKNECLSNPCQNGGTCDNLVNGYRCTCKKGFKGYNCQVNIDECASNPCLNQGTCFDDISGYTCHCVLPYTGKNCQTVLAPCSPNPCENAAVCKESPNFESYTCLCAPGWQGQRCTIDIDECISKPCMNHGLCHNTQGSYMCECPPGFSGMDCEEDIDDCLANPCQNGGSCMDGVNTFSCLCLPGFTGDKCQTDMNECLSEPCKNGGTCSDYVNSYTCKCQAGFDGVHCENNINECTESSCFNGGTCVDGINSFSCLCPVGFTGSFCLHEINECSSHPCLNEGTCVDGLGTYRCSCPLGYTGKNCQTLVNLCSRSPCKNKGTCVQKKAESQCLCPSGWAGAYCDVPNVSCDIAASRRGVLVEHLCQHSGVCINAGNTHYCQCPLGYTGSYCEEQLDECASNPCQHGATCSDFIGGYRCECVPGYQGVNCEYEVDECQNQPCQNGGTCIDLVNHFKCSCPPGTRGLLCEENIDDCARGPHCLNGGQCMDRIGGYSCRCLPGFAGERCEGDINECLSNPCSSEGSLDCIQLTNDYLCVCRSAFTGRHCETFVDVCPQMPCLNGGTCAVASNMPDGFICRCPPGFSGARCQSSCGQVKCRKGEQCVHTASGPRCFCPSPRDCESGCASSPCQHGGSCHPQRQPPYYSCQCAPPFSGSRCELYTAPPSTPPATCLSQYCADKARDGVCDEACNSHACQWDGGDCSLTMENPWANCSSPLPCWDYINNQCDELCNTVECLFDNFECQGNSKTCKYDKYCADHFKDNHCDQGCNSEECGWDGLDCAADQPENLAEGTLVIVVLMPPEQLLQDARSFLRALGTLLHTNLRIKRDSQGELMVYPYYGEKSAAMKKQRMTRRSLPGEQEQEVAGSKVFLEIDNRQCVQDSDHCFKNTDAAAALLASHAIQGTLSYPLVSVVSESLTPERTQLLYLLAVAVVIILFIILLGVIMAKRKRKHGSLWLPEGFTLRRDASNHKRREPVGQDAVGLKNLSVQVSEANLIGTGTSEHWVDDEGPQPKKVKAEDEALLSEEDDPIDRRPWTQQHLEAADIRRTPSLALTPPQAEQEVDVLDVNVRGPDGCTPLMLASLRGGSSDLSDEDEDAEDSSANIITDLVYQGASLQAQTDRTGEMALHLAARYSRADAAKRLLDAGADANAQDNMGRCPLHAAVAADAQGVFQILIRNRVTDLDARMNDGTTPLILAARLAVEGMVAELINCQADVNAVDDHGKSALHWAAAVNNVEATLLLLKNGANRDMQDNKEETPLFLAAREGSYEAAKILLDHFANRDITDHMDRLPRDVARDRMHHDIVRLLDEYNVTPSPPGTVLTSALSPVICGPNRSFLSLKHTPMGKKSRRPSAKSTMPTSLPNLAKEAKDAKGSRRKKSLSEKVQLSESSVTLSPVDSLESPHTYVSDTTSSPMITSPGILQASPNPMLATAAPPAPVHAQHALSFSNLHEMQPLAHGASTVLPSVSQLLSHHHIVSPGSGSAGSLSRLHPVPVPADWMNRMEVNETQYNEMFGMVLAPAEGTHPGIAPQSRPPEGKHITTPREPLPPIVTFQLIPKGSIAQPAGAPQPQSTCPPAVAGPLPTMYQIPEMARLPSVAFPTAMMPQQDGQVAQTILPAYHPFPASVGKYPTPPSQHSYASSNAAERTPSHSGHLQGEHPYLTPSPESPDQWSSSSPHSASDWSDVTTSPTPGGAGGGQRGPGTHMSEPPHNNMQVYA
Chain of Pro-neuregulin-1, membrane-bound isoform (Homo sapiens) (Q02297 whole entry, looked up, the tested form may be a part, canonical isoform): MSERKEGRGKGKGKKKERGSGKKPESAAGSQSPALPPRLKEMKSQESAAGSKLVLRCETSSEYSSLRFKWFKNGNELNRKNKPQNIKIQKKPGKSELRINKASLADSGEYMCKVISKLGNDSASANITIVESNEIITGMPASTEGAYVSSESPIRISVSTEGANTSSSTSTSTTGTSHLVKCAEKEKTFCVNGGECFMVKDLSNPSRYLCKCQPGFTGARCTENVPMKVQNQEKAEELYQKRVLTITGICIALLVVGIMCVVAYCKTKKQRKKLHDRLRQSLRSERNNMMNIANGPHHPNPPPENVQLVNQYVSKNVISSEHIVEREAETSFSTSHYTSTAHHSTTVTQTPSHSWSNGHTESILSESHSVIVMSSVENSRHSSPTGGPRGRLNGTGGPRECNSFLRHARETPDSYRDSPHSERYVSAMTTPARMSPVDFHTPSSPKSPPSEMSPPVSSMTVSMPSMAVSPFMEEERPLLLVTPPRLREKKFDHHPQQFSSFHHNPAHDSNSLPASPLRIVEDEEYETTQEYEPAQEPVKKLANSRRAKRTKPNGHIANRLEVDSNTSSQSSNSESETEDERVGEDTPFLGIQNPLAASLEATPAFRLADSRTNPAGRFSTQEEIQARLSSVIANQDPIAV

As for `CC(C)C(=C=CC[C@H](O)c1cccc(OCCO)c1)CCO`, the composite z-score was -0.068 in [1]; 1.33 in test [2]; -0.0937 in [3]; -0.194 in test [4]; -0.379 in test [5]; -0.356 in test [6]. The composite z-score in test [7] is -0.403; in test [9], -0.045; in test [10] it was -0.287; in test [11], 0.801; in test [15], 0.228; in test [17] it was -0.285. Besides, the composite z-score in [18] was 0.683; in test [19], 0.234; in [20] it was -0.165. The z-score is 0.163 (inactive) in [8]; -1.16 (inactive) in test [12]; -0.538 (inactive) in test [13]; -1.42 (inactive) in [14]; 0.537 (inactive) in [16].
On to `O=C1C2C=CC(C(O)c3ccc4c(c3)OCO4)N(Nc3ccccc3)C2C(=O)N1c1ccccc1` (stereo not given), for which the composite z-score was 0.154 in test [1]; -0.186 in [2]; 0.0917 in [3]; 0.847 in test [4]; 1.55 in [5]; 1.46 in [6]. Moreover, the composite z-score is 1.09 in test [7]; 1.38 in test [9]; -0.204 in [10]; 1.46 in test [11]; 3.05 in [15]; 0.266 in test [17]. The figures for the composite z-score in [18], in test [19] and in test [20] were -0.0526, 1.1 and 0.11, respectively. Further, the z-score in [8] was -0.545 (inactive); in test [12], -0.293 (inactive); in [13], 0.292 (inactive); in [14], 0.593 (inactive); in test [16], -0.784 (inactive).
Turning to `C=CCOC(=O)[C@H]1[C@@H]2C(=O)O[C@@H](c3ccccc3)[C@@H](c3ccccc3)N2[C@@H](c2ccc(OCCOC(=O)[C@H]3C[C@H]4C(=O)N[C@@H](CCCCNC(C)=O)C(=O)N4[C@H]3c3cccc(OCCO)c3)cc2)[C@]12C(=O)Nc1ccc(I)cc12`, the composite z-score was 0.276 in [1]; 1.01 in test [2]; -0.144 in test [3]; 0.818 in [4]; 0.656 in [5]; 1.29 in test [6]. Moreover, the composite z-score in test [7] was 1.26; in [9], 2.65; in test [10], 0.215; in [11] it was 1.55; in test [15] it was 2.18; in test [17], -0.431. Moreover, the composite z-score in test [18] is 1.87; in [19], 1.1; in [20], -0.336. The z-score in test [8] was 0.29 (inactive); in test [12] it was 1.15 (inactive); in test [13], 1.14 (inactive); in test [14], 4.54 (inactive); in [16] it was 1.44 (inactive).
Take `C[C@]1(C(=O)NCCN2CCOCC2)c2ccccc2C(=O)N(Cc2cc(F)cc(C(F)(F)F)c2)[C@H]1c1ccc(CO)cc1`: the composite z-score is 0.0545 in test [1]; 0.933 in test [2]; -0.141 in test [3]; -0.762 in [4]; -0.387 in test [5]; 1.06 in test [6]. The composite z-score in test [7] was 1.47; in test [9] it was 1.16; in [10] it was -0.0994; in test [11], 1.49; in [15], 3.36; in [17], -0.0511. For the same compound, the values for the composite z-score in test [18], in test [19] and in test [20] were 0.463, 0.572 and -0.142, respectively. For the same compound, the z-score in test [8] was -1.54 (inactive); in [12], 0.006 (inactive); in [13], 0.487 (inactive); in test [14], -0.837 (inactive); in test [16], 1.47 (inactive).
For `C=CCNC(=O)[C@H]1[C@@H]2C(=O)O[C@@H](c3ccccc3)[C@@H](c3ccccc3)N2[C@@H](c2ccc(O)cc2)[C@]12C(=O)N(C(=O)OCCOC)c1ccc(C#CCC(C(=O)OC)C(=O)OC)cc12`, the composite z-score in [1] was -0.114; in test [2], 0.85; in [3] it was -0.0422; in [4], 0.453; in test [5], 0.719; in test [6] it was 0.225. Also, the composite z-score in [7] was 1.21; in test [9], 0.376; in test [10], -0.162; in test [11], 1.56; in [15] it was 2.11; in test [17] it was -0.0229. Also, the composite z-score was 1.2 in test [18], 1.11 in test [19] and 0.0551 in test [20]. The z-score in test [8] was 0.172 (inactive); in test [12], 0.106 (inactive); in test [13] it was 1.57 (inactive); in test [14], 5.5 (inactive); in [16], 0.301 (inactive).
